# Compound activity (PubChem)
# HT1080 IDH1KD tx – toxicity to HT-1080 IDH1 knockdown cells (counter line); HT-1080 IDH1 knockdown viability, ATP luminescence, 48 h; Potency, µM (titrated, usually from 46.1 µM), for the others: at the highest dose activity, negative = toxicity, actives largely listed as cytotoxic; 360,000 compounds, 2% hits; AID 686971;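 further: potency means the concentration at half of the fitted maximal effect; 0% = DMSO wells and -100% = cell-free medium wells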
#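 Assay cells: HT-1080 with IDH1 knockdown, 750 per well, RPMI/5% FBS. Exposure: 48 h at 37 °C following 2 h pre-incubation. Read: CellTiter-Glo luminescence; fitted concentration-response, curve class assigned.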
# HT1080-NT tox – kills 2HG-producing HT-1080-NT fibrosarcoma cells; HT-1080-NT fibrosarcoma viability, CellTiter-Glo ATP luminescence, 48 h; 360,000 compounds, 1.6% hits; Potency, µM (top dose mostly 46.1 µM), for the others: at the top dose activity, negative = less viability, hits mostly cytotoxic;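 further: NT is the 2HG producing partner of a matched IDH1 knockdown line; potency means the concentration at half of the fitted maximal effect; 0% = DMSO-treated cells and -100% = media-only wells without cells; nearly all actives have a fitted effect of over 55% in size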
#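 A 48-hour cytotoxicity screen used HT-1080-NT cells plated 2 hours before compound delivery. ATP-based CellTiter-Glo luminescence measured viability, normalized to DMSO and no-cell controls.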
# DT40 TDP1 no CPT – qHTS for Inhibitors of human tyrosyl-DNA phosphodiesterase 1 (TDP1): qHTS in cells in absence of CPT | 420,000 compounds, 15% hits | Potency, µM (titrated, usually from 46.2 µM), without a hit: at the top dose activity change, negative = growth inhibition, hits mostly inhibitors | DT40 Tdp1-/- hTDP1 cells, no CPT, ATP luminescence, 48 h; further: potency means the concentration at half of the fitted maximal effect; nearly all actives have a fitted effect of over 55% in size
#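 Compound effects on proliferation are scored in DT40 Tdp1-/-;hTDP1 cells in the absence of CPT. ATP levels (CellTiter-Glo luminescence) are recorded after a ≥48 hr, 37 °C incubation.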
# IL-1B inflam inh – inflammasome signaling inhibition, IL-1 beta readout | THP-1 LPS/ATP IL-1B secretion, AlphaLISA, 16 h; hits give low values | activity change, % at 57.5 µM | 360,000 compounds, 4.7% hits | AID 743279; in the data active means activity change below about -50%; inconclusive means mostly about -30% to -49%
#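 Secreted IL-1B measured by AlphaLISA bead assay after 16 h compound exposure of THP-1 cells; compounds (final up to 57.5 uM) added 1 h before LPS (250 ng/mL) and ATP (1.25 mM) stimulation; lower signal means less secretion.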
# TDP1 cell CPT – growth inhibition of DT40 Tdp1-/-;hTDP1 cells with camptothecin (screen for TDP1 inhibitors). Potency, µM (highest dose often 46.2 µM), for inactives: at the highest dose activity change, negative = growth inhibition, hits mostly inhibitors. chicken DT40 Tdp1-/-;hTDP1 cells + 20 nM CPT, ATP luminescence, 48 h. 420,000 compounds, 12% hits; further: potency means the concentration at half of the fitted maximal effect; nearly all actives have a fitted effect of over 55% in size
#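 Chicken DT40 Tdp1-/- cells complemented with human TDP1, 400 cells/well, exposed to compounds plus 20 nM camptothecin for at least 48 h at 37 C; viability read as ATP content by CellTiter-Glo luminescence.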
# An asterisk follows results filed as active; ? = inconclusive; nt = not tested or not shown; [ ] = another dose, or the depositor's remark. Only some compounds are listed: those with a hit (about 19% of all), similar ones and a draw of the others. Unless noted, the call rests on the fitted dose curve; in most records, active means well fitted curve in the direction sought with a large enough effect; inconclusive means small, poorly fitted or top-dose-only effect, or another doubt; inactive means no such curve, though single readings can be large; an effect the other way counts as inactive or inconclusive. Unless noted, on the % scale 0 is the no-effect control and ±100 the full control effect.
SMILES,HT1080 IDH1KD tx,HT1080-NT tox,DT40 TDP1 no CPT,IL-1B inflam inh,TDP1 cell CPT
C=C1NN(CC#N)C(=O)N1c1ccc(OCc2ccccc2)cc1,nt,nt,?,nt,8.1%
CC(C)N(C(=O)Cn1cc(SCC(=O)Nc2ccccc2C(F)(F)F)c2ccccc21)C(C)C,nt,nt,-17.0%,nt,-6.0%
Cc1ccc(CN2C(=O)CCC2C(=O)NCc2ccccc2Cl)cc1 (centres undefined),0.0%,0.0%,6.8%,9.9,-5.3%
CCCCn1c(SCC(=O)NCc2ccc(OC)c(C(=O)O)c2)nc2cc(S(N)(=O)=O)ccc21,11.1%,18.0%,-21.7%,7.0,0.4%
CC(=O)Nc1ccc(S(=O)(=O)N2CCC3(CC2)OCCO3)cc1,1.4%,11.4%,-0.1%,17.3,-17.7%
COc1ccc(N2CCN(Cc3csc(C)c3-c3ccc(C)cc3)CC2)cc1,-29.9%,?,?,-14.1,?
COc1ccc(CN(C)C(=O)c2cnc(C)cn2)c(OC)c1OC,7.5%,2.9%,?,40.7,-23.7%
Cc1cc(=O)n2cccc(O)c2n1,?,?,4.61µM*,-57.0*,3.66µM*
COc1ccccc1NC(=O)CSc1oc(-c2cccs2)nc1S(=O)(=O)c1ccc(Br)cc1,nt,nt,?,nt,23.1µM*
CC(C)(C)c1cc(OC(=O)C2CCCC2)ccc1O,?,?,3.66µM*,?,5.17µM*
Cn1c(Oc2cccnc2CN2CCCC2)nc2cc(-c3cccc(C(F)(F)F)c3)sc2c1=O,?,?,?,-26.1,?
COc1cc(-c2noc(C)c2C(=O)NCCc2ccccc2)cc(OC)c1OC,-3.1%,-0.3%,?,2.8,?
COc1ccc(NC(=O)c2ccc3c(c2)NC(=O)CS3)cc1,1.5%,-0.1%[9.24 µM],0.0%,?,-24.3%
C=CCNc1nc(Nc2ccc(-c3nc4ccccc4o3)cc2)nc(N2CCOCC2)n1,?,?,25.9µM*,-7.1,29.1µM*
COc1cc(CNC[C@H]2O[C@@H](n3cnc(C(N)=O)n3)[C@H](O)[C@@H]2O)ccc1OCc1cccc(Cl)c1,1.9%,-0.7%,-2.9%,-29.0,-22.8%
O=C(Nc1nc(-c2cccc3ccccc23)cs1)c1ccc2c(c1)S(=O)(=O)c1ccccc1C2=O,-20.0%,?,9.2µM*,22.1,18.4µM*
COc1ccc(CCNC(=O)CSCC(=O)Nc2cc(S(C)(=O)=O)ccc2Cl)cc1,3.2%,2.7%,9.2µM*,1.6,-4.4%
C=CCN(C(=O)c1csnn1)C(C(=O)NC1CCCC1)c1ccc(OC)cc1 (centres undefined),4.5%,12.0%,-23.2%,-8.7,0.9%
O=C1NC[C@@H](CCCCN2CCN(CCc3ccccc3)C(=O)C2=O)N(Cc2ccccc2)C1=O,13.0%,?,-2.3%,20.1,-6.9%
CC1Sc2ccc(S(=O)(=O)N3CCC(C(=O)NCc4ccc(Cl)cc4)CC3)cc2NC1=O (centres undefined),?,?,14.6µM*,-19.5,16.4µM*
CN(CC(=O)Nc1cccc(F)c1)C(=O)c1ccc2c(c1)CC(c1ccccc1)OC2=O (centres undefined),16.4µM*,?,5.17µM*,-13.0,8.2µM*
CCN(C(=O)c1cc2c(=O)oc3ccccc3c2s1)c1cccc(C(F)(F)F)c1,nt,nt,-4.8%,nt,-5.4%
OC1(c2ccc(Cl)c(Cl)c2)C[n+]2ccccc2N1Cc1ccccc1 (centres undefined),20.6µM*,18.4µM*,18.4µM*,-84.9*,13µM*
COC(=O)c1ccc(NC(=O)c2nc(S(=O)(=O)Cc3cccc(C)c3)ncc2Cl)cc1,20.6µM*,11.6µM*,0.517µM*,-102.8*,0.581µM*
CCCN=C1N(CC)C[C@@H]2[C@@H]3C(=O)N(C)C(=O)[C@@H]3[C@](Cc3ccccc3)(C(=O)OC)N12,0.5%,-2.6%,-1.7%,9.6,-13.3%
SMILES,HT1080 IDH1KD tx,HT1080-NT tox,DT40 TDP1 no CPT,IL-1B inflam inh,TDP1 cell CPT
CC(=O)c1ccc(NC(=O)CC2Nc3cccc4cccc(c34)NC2=O)cc1 (centres undefined),-0.9%,-13.3%,16.4µM*,-12.7,18.4µM*
O=C(CCCCCn1c(SCC(=O)c2ccccc2)nc2ccccc2c1=O)NCc1ccco1,-21.5%,-21.8%,20.6µM*,-7.9,8.2µM*
COc1ccccc1C(=O)N(Cc1ccccc1)c1ccc(C)cc1,-4.0%,-2.1%,?,?,14.6µM*
COc1ccc(-c2cnnn2-c2ccc(NC(=O)c3ccco3)cc2)cc1OC,9.1%,-5.8%,-6.5%,-0.6,-5.5%
COc1ccccc1NC(=O)CSc1oc(-c2ccccc2)nc1S(=O)(=O)c1ccc(C)cc1,nt,nt,20.6µM*,nt,18.4µM*
O=C1CN(S(=O)(=O)c2cc(C(=O)O)ccc2Cl)c2ccccc2N1,13.7%,13.6%,-14.3%,54.1,15.2%
COc1ccc(-c2noc(CCC(=O)NCC3CCCO3)n2)cc1OC (centres undefined),6.6%,0.6%,4.4%,2.6,0.3%
COc1cc(OC)cc(C2=Cc3ccccc3C(CC(C)=O)N2c2ccc(C#CC3(O)CCCCC3)cc2)c1 (centres undefined),-23.4%,-29.3%,?,-23.8,?
CCc1ccc(/C=C/C(=O)c2ccc(N3CCOCC3)cc2)cc1,?,-22.9%,?,-89.0*,?
CCOC(=O)C1=CCC(c2cc3ccc(OC)cc3n2C(=O)OC(C)(C)C)NC1 (centres undefined),-18.6%,-8.0%,?,?,?
CC(=O)c1ccc[nH]1,nt,nt,0.6%,nt,-12.2%
CC(CC(=O)Nc1ccc(Cl)c([N+](=O)[O-])c1)c1ccccc1 (centres undefined),?,?,?,-90.5*,?
O=C(c1cc(-c2ccccc2)nc2ccccc12)N1N=C(C(F)F)CC1(O)C(F)F (centres undefined),-14.6%,-6.1%,-10.4%,4.9,-28.7%
CC1(C(=O)Nc2cnc3ccccc3c2)CCN1C(=O)c1ccccc1CCc1ccccc1 (centres undefined),?,?,?,-9.8,?
Brc1cccc[n+]1CCCCCC[n+]1ccccc1Br,nt,nt,17.8µM*,nt,?
Cc1ccc(S(=O)(=O)NC2CC2)cc1[N+](=O)[O-],4.2%,0.9%,-6.9%,-10.9,-3.6%
COc1ccc(S(=O)(=O)N2CCC3(CC2)OCCO3)cc1,20.6%,6.5%,-10.9%,-3.0,12.0%
COc1ccc(C2C(C(=O)c3ccccc3)N3c4ccccc4C=CC3C2[N+](=O)[O-])cc1 (centres undefined),?,?,10.3µM*,-20.7,7.31µM*
CCCN(C(=O)c1cc2c(=O)n(CC)c3ccccc3c2s1)c1ccccc1F,nt,nt,6.51µM*,nt,8.2µM*
COc1ccc(C(=O)N2CCC[C@@]3(CCN(Cc4cc(C(F)(F)F)cc(C(F)(F)F)c4)C3)C2)cc1,nt,nt,?,nt,-9.5%
COCCN1CCN(C(=O)c2cnn(-c3nccc(-c4ccccc4F)n3)c2-c2ccco2)CC1,nt,nt,-14.8%,nt,10.5%[9.04 µM]
CCOC(=O)N1CCN(S(=O)(=O)c2ccc(OCC(=O)OC)cc2)CC1,15.6%,0.0%,-7.4%,-64.4*,-25.7%
